Source: PubChem BioAssay AID641 (Vanderbilt High Throughput Screening Facility, 2007)
The campaign covered roughly 58,000 compounds. About 3,400 (5.9%) were called active.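 The calls were made as follows: active = luminescence count or its row- and column-corrected plate score outside the 99.7% band of the plate's sample wells, on either side; inactive = the rest.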 The sample as a whole holds a higher share of actives than the screen did.

Target: D(1A) dopamine receptor (Homo sapiens) (UniProt P21728)
Sequence (P21728 whole entry, looked up): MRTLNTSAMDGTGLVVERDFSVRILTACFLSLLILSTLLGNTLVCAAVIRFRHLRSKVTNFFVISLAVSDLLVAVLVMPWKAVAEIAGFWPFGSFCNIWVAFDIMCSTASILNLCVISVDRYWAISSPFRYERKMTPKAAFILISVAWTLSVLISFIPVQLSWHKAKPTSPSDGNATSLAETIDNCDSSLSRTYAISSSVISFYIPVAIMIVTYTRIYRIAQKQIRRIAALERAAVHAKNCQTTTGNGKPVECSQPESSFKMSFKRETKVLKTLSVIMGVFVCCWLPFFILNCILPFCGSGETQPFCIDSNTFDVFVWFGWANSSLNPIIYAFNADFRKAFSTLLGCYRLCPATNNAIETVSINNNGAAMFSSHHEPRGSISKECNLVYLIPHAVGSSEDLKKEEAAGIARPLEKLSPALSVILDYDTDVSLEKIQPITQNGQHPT
Test: D1 CRE-luciferase signal change, two-sided – cell-based, HEK293 D1, dopamine EC30, D1 allosteric modulator project, primary screen (AID 641)
Details: dopamine EC30 potentiation, at 10 µM, actives deviate in either direction

B-score, active:
Cn1c(-c2ccco2)nc2cc3ccccc3cc21 -4.84, COC(=O)C(C)C1Sc2ccccc2NC1=O (centres undefined) 4.51, c1ccc(-c2noc(-c3cccs3)n2)nc1 -6.15, CCOc1cc(N2CCOCC2)c(OCC)cc1NC(=O)COc1cccc2cccnc12 -6.32, N#CCCN1CCN(S(=O)(=O)c2ccc(S(=O)(=O)NC3CCCCC3)cc2)CC1 3.08, Cn1c(/C(C#N)=C2/CCCCCN2)nc2ccccc21 11.4, COc1ccc(-n2ncc3c(N4CCc5ccccc54)ncnc32)cc1 -3.03, Cc1ccc(C2CC(c3cccc(C)c3)n3nc(N)nc3N2)cc1 (centres undefined) 6.52, CCc1ccc2oc(=O)cc(CN3CCCCC3C)c2c1 (centres undefined) 3.81, O=C(Oc1ccc(-c2nc(-c3ccccn3)no2)cc1)c1ccccc1 -2.61, CC1CCN(c2oc(-c3ccccc3F)nc2C#N)CC1 8.13, CCOC(=O)c1c(NC(=O)CSc2nnc(CN3CCOCC3)n2C)sc2c1CCCC2 6.03

B-score, inactive:
COc1ccc(Br)cc1S(=O)(=O)N1CCN=C1C -0.0562, Cc1ccc(-c2noc(-c3ccccc3C(=O)NCC3CCCO3)n2)cc1 (centres undefined) -0.376, C=CCc1cccc2cc(C(=O)N3CCN(C(=O)OCC)CC3)c(=O)oc12 -0.147, CN1C(C)(C)CC(NC(=O)CCC(=O)NC2CC(C)(C)N(C)C(C)(C)C2)CC1(C)C 0.00629, Cc1nnc(SCC(=O)NCCOc2ccc(Cl)cc2)n1-c1ccccc1 0.122, Cc1nonc1NC(=O)c1ccccc1Br -0.0424, Cc1cc(C(=O)COC(=O)c2cccs2)c(C)n1-c1c(C)n(C)n(-c2ccccc2)c1=O -1.48, O=C(CSc1nc(-c2ccco2)cc(C(F)(F)F)n1)NCc1cccs1 0.0388, CCOC(=O)N1CCC(NC(=O)COc2cc(=O)n(C)c3ccccc23)CC1 0.112, COc1ccc(NC(=O)C2CCCN(S(=O)(=O)c3cccc4cccnc34)C2)cc1 (centres undefined) -1.11, COc1ccc(C(=O)Nc2nncs2)c(OC)c1 -0.602, CC1(C)Cc2c(sc3nc4n(c(=N)c23)CCCCC4)CO1 0.888, COc1ccc(OCC(=O)N2CCOCC2)cc1 0.809, CCCc1nc(SCC(=O)Nc2ccccc2OC)c2c(=O)n(C)c(=O)n(C)c2n1 1.18, CN(c1nc2ccccc2n2c(-c3ccco3)nnc12)S(=O)(=O)c1ccccc1 1.04, Cc1cccc(Cn2c(SCCO)nc3c2c(=O)n(C)c(=O)n3C)c1 0.248, Cc1ccc(C(c2nnnn2CS(=O)(=O)c2ccc(C)cc2)N2CCC(C(N)=O)CC2)cc1 (centres undefined) 0.737, CCOc1ccc2[nH]c(=O)c(CN(Cc3nnnn3Cc3ccccc3)CC3CCCO3)cc2c1 (centres undefined) -0.307, Cn1c(SCc2c(F)cccc2Cl)nnc1-c1cnccn1 -0.043, NS(=O)(=O)c1ccc(NS(=O)(=O)/C=C/c2ccccc2)cc1 0.545, Cc1nnc(NC(=O)CSc2nccn2-c2cccc(C)c2C)s1 -0.587, CN1CCN(c2nc3c(c(=O)[nH]c(=O)n3C)n2Cc2cccc3ccccc23)CC1 -2.28, N#Cc1nc(Cc2cccc3ccccc23)oc1NCc1ccc2c(c1)OCO2 -0.388, C=CCNC(=O)C1CC=CCC1C(=O)O (centres undefined) 0.00169, CCOC(=O)c1cc2ccccc2nc1C 0.135, CCN(CC)S(=O)(=O)c1cccc(C(=O)Nc2cc(C)nn2-c2nc(C)cc(C)n2)c1 0.0356, O=C(Nc1cccnc1)c1ccc2c(c1)OCO2 -0.0115, CC(=O)Nc1cccc(NC(=O)c2c(-c3ccccc3)noc2C)c1 0.894, CC1(C)CC(=O)C=C(NCc2ccncc2)C1 0.0608, COC(=O)C1=CN(C)C=C(C(=O)OC)C1c1ccc(Cl)cc1Cl 0.625, COCC(C)N=CC1=C(O)CC(C)(C)CC1=O (centres undefined) 0.0482, N#Cc1ccc(COC(=O)Cn2nnc(-c3ccccc3)n2)cc1 0.71, CCCC(C)n1[nH]c(=O)c2c(C)cc(C)nc21 (centres undefined) 1.59, CCC/C(O)=C1\C(=O)CC(C)(C)CC1=Nc1ccccc1OC 0.24, O=C(c1ccco1)N1CCN(c2cccc(Cl)c2)CC1 -0.482, CCn1nnc(NC(=O)c2c(OC)cccc2OC)n1 -0.273, Cc1cc(C)n(-c2ccc(Cl)c(C(=O)O)n2)n1 -0.569, O=C(Nc1nncs1)c1ccccc1NS(=O)(=O)c1cccs1 -0.0134, Cc1ccc2c(c1)NCC(C(=O)NC1CCC(C)CC1)O2 (centres undefined) 0.396, CCn1c(=N)c(C(=O)NCCCOC)cc2c(=O)n3cccc(C)c3nc21 -0.055, COC(=O)CSC1=C(C#N)C(c2ccccc2OC)C(C(=O)OC)C(=O)N1 (centres undefined) 0.897, Cc1cc(=O)oc(C)c1C(=O)Nc1cnc2ccccc2c1 -0.206, Cc1c(C(=O)NCC2CCCO2)sc2nc(-c3ccccc3)cn12 (centres undefined) 0.33, COc1ccc(N2CCN(CCNC(=O)CCN3C(=O)COc4ccccc43)CC2)cc1 -0.0397, O=C(CCn1c(=O)[nH]c2ccccc2c1=O)NCCCN1CCN(c2cccc(Cl)c2)CC1 -1.82, Cc1ccc(C(=O)Nc2nnc(-c3ccncc3)s2)o1 -0.406, COc1ccc(CCn2nnnc2C(c2ccccc2)N2CCN(C)CC2)cc1OC (centres undefined) 0.116, CC(C)NS(=O)(=O)c1ccc(NC(=O)c2cccnc2)cc1 1.41, CCNc1nc(SCCOc2ccccc2)nc(N(C)C)n1 1.16, C=CCn1c(SCc2csc(C)n2)nc2scc(-c3ccc(C)o3)c2c1=O -0.492, C=CCn1c(N)c(S(=O)(=O)c2cccs2)c2nc3ccccc3nc21 -0.811, COc1ccc(-c2nnn(CC(=O)N(CCO)C(C(=O)NC3CCCC3)c3ccc(F)cc3)n2)cc1 (centres undefined) -0.256
